Key:
Test in all cases: PBM binding z-score (relative to random genomic background probes); higher = stronger binding; sequences stand for … in GC…GCGATTGACAGCGTAGAATGAAGG
[1] = system: FXR:RXRa (NR concentration 270 nM, RXRa partner concentration 90 nM)
Method in brief: (§1)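 The probes on custom Agilent 4×180K protein-binding microarrays were double-stranded, with 34-nt variable regions bearing direct-repeat seeds, single-nucleotide variants, half-site ablations and random human genomic background sequences. Incubation lasted 1 h with ligand-free nuclear receptor dimers in PBS pH 7.4, 2% milk, 0.02% Triton X-100, 1 mM DTT, 0.2 mg/mL BSA and 0.4 mg/ml salmon testes DNA. Antibodies against each partner (one per run) detected bound dimers, and fluorescence scans were regression-normalized. Binding z-scores take the random background probes as reference.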

[2] = system: LXRa:RXRa (NR concentration 270 nM, RXRa partner concentration 90 nM)
Method in brief: as §1

[3] = system: LXRa homodimer (NR concentration 270 nM)
Method in brief: as §1

[4] = system: LXRb:RXRa (NR concentration 270 nM, RXRa partner concentration 90 nM)
Method in brief: as §1

[5] = system: LXRb homodimer (NR concentration 270 nM)
Method in brief: as §1

[6] = system: PPARa:RXRa (NR concentration 270 nM, RXRa partner concentration 90 nM)
Method in brief: as §1

[7] = system: PPARg:RXRa (NR concentration 180 nM, RXRa partner concentration 90 nM)
Method in brief: as §1

[8] = system: PPARg:RXRa 270nM:90nM, anti-RXR (NR concentration 270 nM, RXRa partner concentration 90 nM)
Method in brief: as §1

[9] = system: PPARg:RXRa 30nM:10nM, anti-RXR (NR concentration 30 nM, RXRa partner concentration 10 nM)
Method in brief: as §1

[10] = system: PPARg:RXRa 90nM:30nM, anti-RXR (NR concentration 90 nM, RXRa partner concentration 30 nM)
Method in brief: as §1

[11] = system: PPARg:RXRa DBDmut IVT, anti-RXR (DBD mutation: RXRa K156A/R161A, NR concentration 270 nM, RXRa partner concentration 90 nM)
Method in brief: as §1

[12] = system: PPARg:RXRa IVT, anti-PPARg (NR concentration 270 nM, RXRa partner concentration 90 nM)
Method in brief: as §1

[13] = system: PPARg DBDmut:RXRa IVT, anti-PPARg (DBD mutation: PPARg1 K132A/R137A, NR concentration 270 nM, RXRa partner concentration 90 nM)
Method in brief: as §1

[14] = system: PPARg DBDmut IVT, anti-PPARg (DBD mutation: PPARg1 K132A/R137A, NR concentration 270 nM)
Method in brief: as §1

[15] = system: PPARg homodimer (NR concentration 180 nM)
Method in brief: as §1

[16] = system: PXR:RXRa (NR concentration 270 nM, RXRa partner concentration 90 nM)
Method in brief: as §1

[17] = system: PXR homodimer (NR concentration 270 nM)
Method in brief: as §1

[18] = system: RARa:RXR (NR concentration 270 nM, RXRa partner concentration 90 nM)
Method in brief: as §1

[19] = system: RARa homodimer (NR concentration 270 nM)
Method in brief: as §1

[20] = system: RARb:RXRa (NR concentration 270 nM, RXRa partner concentration 90 nM)
Method in brief: as §1

Sequence	PBM binding z-score [1]	PBM binding z-score [2]	PBM binding z-score [3]	PBM binding z-score [4]	PBM binding z-score [5]	PBM binding z-score [6]	PBM binding z-score [7]	PBM binding z-score [8]	PBM binding z-score [9]	PBM binding z-score [10]	PBM binding z-score [11]	PBM binding z-score [12]	PBM binding z-score [13]	PBM binding z-score [14]	PBM binding z-score [15]	PBM binding z-score [16]	PBM binding z-score [17]	PBM binding z-score [18]	PBM binding z-score [19]	PBM binding z-score [20]
ATCGAAATGTCGAGGTGAGTATAGAGAAAGGGAA	0.0498	-0.124	-0.716	-0.253	-0.363	0.204	0.315	0.0336	0.162	0.363	-0.755	0.414	0.309	0.489	-0.704	-0.204	-0.513	0.129	-0.696	0.538
ACTACTAGTTGAGACGAGGGCAACCGATAGGTTG	0.166	-0.245	-0.365	-0.0617	-0.193	0.173	0.721	0.0309	-0.149	-0.0878	0.0475	0.419	0.298	0.0425	0.265	1.22	0.4	0.775	0.103	0.93
CGAACTAGGTTATTGACAGGACAGTGAATAGTAA	0.276	0.886	0.37	0.406	-0.0993	2.09	2.41	2.12	0.574	1.47	5.85	5.11	0.805	0.514	0.855	0.198	0.237	0.554	0.372	0.837
TAGCCTAGGTCAGTCAGGGGCCAGTATAGAAAGC	1.42	0.48	-0.418	0.85	-0.405	1.46	0.583	1.04	-0.0718	0.829	0.759	1.71	0.0282	-0.431	0.236	0.48	-0.639	1.32	-0.63	3.21
TTACCAAGGTGAAAGATCGTTGATGCACGCCTTG	0.552	0.392	-0.574	0.286	-0.696	2.36	2.97	3.92	2.25	3.77	1.56	2.99	0.596	0.116	0.393	0.0637	-0.296	0.393	-0.301	1.23
TTATATAGGTAAAAGGTGAAAGTCGGTGTGGTAA	2.14	1.87	0.372	2.02	-0.0123	6.3	10.6	9.28	9.36	10.3	7.08	6.76	2.28	1.42	2.84	1.91	0.453	3.15	1.5	1.86
CCGACTGGGGTAAGGTTACCATAACGCACAGCCA	0.62	1.11	-0.0991	1.31	-0.565	2.14	2.11	2.5	0.595	1.71	1.25	2.26	-0.489	-1.25	0.783	0.899	-0.126	1.55	0.484	1.3
TCGAGTGGGTTACCAATGGGGCATTCAGCTTTCT	-1.28	0.53	-0.905	0.75	-0.956	0.859	-0.273	0.677	0.872	0.607	2.12	1.77	-0.245	-0.482	-0.73	-0.197	-0.99	-0.236	-0.45	0.353
GGAACGAGGGCAAAGTTGTTAGCATCTGTCGACG	0.763	0.635	-0.337	0.517	-0.419	2.61	3.61	4.82	2.96	4.84	3.85	3.57	0.128	-0.75	0.469	0.802	0.198	0.675	0.0341	2.31
AGAATGAGGTGACCAAAGATCAGGGAAACGCTTG	0.916	0.957	-0.26	0.478	-0.291	2.24	2.48	2.2	0.478	1.46	4.37	4.21	0.497	0.08	0.216	0.534	-0.16	0.899	-0.253	1.3
AGAACGAGGGCAATGAGTTGATAGTACGGGTGGC	0.224	0.29	-0.524	-0.18	-0.473	1.56	1.5	0.768	0.0705	0.415	3.34	2.4	-0.466	0.0133	0.221	2	6.24	0.19	-0.58	2.11
CATACAGGGTCAGCTACGCCAGAGTAGGGACGGC	4.39	3.1	0.0565	2.3	0.562	4.28	3.26	3.22	0.875	2.03	1.11	2.35	0.652	1.25	1.54	2.22	-0.0173	3.27	0.771	3.99
AGAACGAGGGCACGCTTAGTTGATAGCAGAGTAG	0.731	0.538	-0.173	0.495	-0.638	2.26	2.16	1.86	0.46	1.5	4.36	4.09	0.457	0.676	0.226	0.718	-0.259	1.06	-0.203	2.66
CATACAGGGTCAGCTAGGCCAGTGTAGGGACGGC	4.16	2.82	-0.158	1.81	0.182	4.09	2.96	2.97	0.501	2.32	1.02	2.44	0.598	0.349	1.32	1.78	-0.247	3.02	-0.155	3.98
CCAACTAGGTCACCGGAAGGTCAAAGTCCGCATG	6.49	5.96	5.35	5.35	1.43	5.81	9.14	7.51	5.79	6.94	8.42	8.36	0.902	1.2	9.32	6.17	2.46	7.7	4.05	5.15
CCTCGGACGACAACAGGAGGTCAGAGCTGCCAGA	0.715	1.65	1.91	1.42	0.113	1.73	0.478	-0.0139	-0.511	-0.34	-0.649	0.0157	-0.728	-1.24	1.84	1.67	0.467	2.11	0.372	1.96
ATACCAACGTGATCGTGAGGTCGTTGATACTAAC	0.885	0.498	0.494	0.84	-0.123	0.65	0.385	-0.0479	-0.202	-0.163	-0.625	0.0964	0.725	0.527	0.699	1.67	0.835	1.23	-0.137	0.259
GATACAGGGTCATGGCCAGAGTACGCGTATTGAT	6.5	4.72	-0.00415	3.79	-0.283	5.65	6.02	6.38	2.73	4.67	3.28	4.13	0.893	-0.182	1.88	4.2	-0.295	5.43	0.00513	4.31
TCAGACAGATGAAGGTAACTCAGGTACGCAGTCG	0.719	0.98	-0.272	0.763	-0.545	0.832	0.832	2.06	4.27	3.3	2.29	0.179	-0.273	-0.478	0.326	0.521	0.216	0.684	0.265	0.227
CCTAGCAGGCCAGGGTCACTCGAGCATTTCGCTT	2.22	1.62	-0.424	1.78	-0.991	2.98	0.557	1.6	-0.327	0.652	0.58	1.02	-0.592	-1.77	0.543	2.32	-0.255	3.1	-0.646	2.57
AGAATGAGGTTACGATCAGGGAAACAGAATACAT	1.98	1.94	-0.122	1.75	-0.632	3.9	2.97	2.65	1.2	2.18	3.35	3.6	1.79	0.837	0.684	1.19	0.235	1.92	0.462	2.16
ACAATGAGGTTAAGATCAGGGAAACAGAATACAT	2.2	2.23	0.0608	1.85	0.674	3.04	2.06	1.68	0.802	1.24	1.93	1.78	1.53	1.8	1	1.35	0.672	1.97	1.24	1.95
TCGAGTTGGTTACCAATGGGGCATTCAGCTTTCT	-0.51	-0.505	-1.1	-0.17	-0.988	-0.0256	-0.676	0.352	0.536	0.652	0.424	-0.405	-1.9	-0.375	-1.66	-0.425	-0.63	-0.69	-1.31	-0.219
TCATATAGGTAAAAGGTGAAAATCGGTGTGGTAA	2.32	2.08	0.347	2.14	0.2	5.34	9.36	8.69	8.68	9.26	5.1	5.08	1.43	0.511	2.07	1.97	0.321	3.05	1.48	1.78
TCTTGTAGCTCAGCAGGTTAAGAAAGCTGGCCAA	-0.369	-0.138	-0.851	-0.1	-0.79	0.495	-0.935	0.729	1.58	1.27	0.777	-0.372	-0.853	-0.876	-0.753	-0.26	-0.524	-0.108	-1.11	-0.157
AGAACGAGGGCAATGAGTTAATAGCACGGGTGGC	0.223	0.22	-0.363	-0.11	-0.589	1.34	1.56	1.23	-0.12	0.528	3.29	2.59	0.242	0.395	0.0728	1.43	2.98	0.239	-0.224	2.04
CAGCCTAGGTCAGGGCGAGTATAGGAGGAACGTT	1.8	0.876	-0.437	0.505	-1.08	2.07	1.03	1.29	0.157	0.783	1.68	1.54	-1.19	-1.55	0.665	0.305	-0.665	1.11	-0.626	3.19
CAAACTCGGTCACAGAGGTCAAAGTCCGTGCGTA	5.99	6.29	7.24	5.29	2.04	5.72	5.27	6.24	3.25	5.58	5.32	6.01	1.83	1.84	5.93	6.25	8.31	6.39	2.88	4.75
GGAACGAGGGCATTCGAGTTGACAGCATGGCGAT	1.65	1.9	-0.394	-0.0362	-0.953	1.34	0.875	0.675	-0.547	-0.0204	2.98	2.46	0.222	-0.00883	-0.393	3.85	1.46	0.951	-0.555	1.87
